# Source: PubChem
# Sampled rows, rich in hits. Any-hit rate of the full collection: about 21%.
# Pf growth 48h: P. falciparum growth inhibition at 48 hours (one generation); Potency, µM (highest dose often 28.7 µM), most hits filed as inhibitors; hit rate 5.9% among 310,000; P. falciparum luciferase growth in erythrocytes, 48 h
#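 First compound was added to culture medium, then infected red cells at 0.1% parasitemia and 2% hematocrit (final). After incubation at 37 C under 5% CO2, luciferase detection reagent was dispensed and light output recorded.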
# CHX counter: counter-screen for Shiga toxin inhibitors: cycloheximide protein synthesis inhibition | cell reporter, cycloheximide protein synthesis inhibition counterscreen | max response, % | hit rate 12% among 300,000 | AID 2314; in the data active means max response mostly above about 13%, no sharp cut-off; inactive means mostly below about 14%; further: read at 38.3 µM for the half of the compounds with a filed dose
# HCV inhibitor: inhibitors of hepatitis C virus infection | Huh7.5.1 HCVcc-Cre infection, luciferase reporter, 44 h | Potency, µM (top dose mostly 41.8 µM), usual class: inhibitors | hit rate 3.4% among 340,000 | AID 651820
#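 After 44 h co-culture of compound, cells and HCVcc-Cre (~0.5 moi), substrate is added for 15 min at room temperature and luciferase measured over 15 sec. Cells were seeded at 1,000/well and pre-cultured 4 h.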
# HCMV antiviral: human cytomegalovirus inhibition; HFF cells, HCMV-luciferase reporter, 72 h; active compounds read low; activity change, negative = inhibition, % at 57.5 µM; hit rate 4.5% among 410,000; in the data active means activity change below about -60%; inconclusive means no clear call, values can overlap the other calls; inactive means above about -39%
#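 Two-dose cell screen: HFF monolayers treated with compounds and infected with luciferase-expressing HCMV at 1 PFU/cell, 72 h at 37C, then lysed for luciferase measurement.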
# Pf growth 96h: P. falciparum growth inhibition at 96 hours; P. falciparum luciferase reporter growth, 96 h; Potency, µM (titrated, usually from 28.7 µM), hits mostly inhibitors; hit rate 6.9% among 320,000; AID 504834
#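 Compounds incubated with erythrocytes infected by luciferase-expressing P. falciparum (2% hematocrit, 0.05% parasitemia final) for 96 hours, 37 C in 5% CO2. Growth inhibition scored as decreased luciferase luminescence.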
# Shiga toxin inh: inhibitors of Shiga toxin in Vero cells; Vero cells, Shiga toxin protein synthesis inhibition reporter; inhibition, % at 38.7 µM; hit rate 9.2% among 290,000; in the data active means inhibition mostly above about 28%, no sharp cut-off; inactive means mostly below about 43%
# Numbers stand for hits; . = inactive; ? = inconclusive; / = no result given; [ ] = remark or other dose. Unless noted, the call rests on the fitted dose curve; in most records, active means well fitted inhibition curve with a large enough effect; inconclusive means small, poorly fitted or top-dose-only effect, or another doubt; inactive means no such curve, though single readings can be large or run the other way.
SMILES,Pf growth 48h,CHX counter,HCV inhibitor,HCMV antiviral,Pf growth 96h,Shiga toxin inh
COc1ccc(-c2[nH]ncc2CN(Cc2nccn2C)C(C)C)c(F)c1,.,.,.,.,.,.
COC(=O)c1ccc(CSc2nnc(NC(=O)C3CCCO3)s2)cc1 (stereo not drawn),.,.,.,?,/,.
CCc1ccc(Nc2cc(C(=O)NCCCN3CCOCC3)c3ccccc3n2)cc1,/,.,?,?,5.22µM,.
O=C(NCC1CCCO1)Nc1cc(Cl)cc(Cl)c1 (stereo not drawn),.,.,.,.,.,.
COc1ccc(-c2nnc(SCc3c(C)noc3C)n2N)cc1OC,?,.,/,.,12µM,.
OCC1(CC2CCCCO2)CCN(C/C=C/c2ccccc2)CC1 (stereo not drawn),5.2µM,.,.,.,.,.
COC(=O)c1ccccc1NC(=O)c1sc2nc(C)cc(C)c2c1NC(=O)c1ccccc1OC,/,/,/,.,/,/
O=[N+]([O-])c1ccccc1-c1cc(-c2ccccc2)cc(-c2ccccc2)[n+]1Cc1ccccc1Cl,0.93µM,/,3.5µM,-97,?,/
COc1ccccc1C(=O)N(Cc1nc(-c2cccc(C)c2)no1)C(C)C,/,/,/,.,/,/
c1ccc(N2OCC3Cn4c(nc5ccccc54)C32)cc1 (stereo not drawn),.,27,.,.,.,42
CCOC(=O)CSc1nc2sc3c(c2c(=O)n1-c1ccccc1)CCN(C)C3,4.7µM,.,?,.,.,/
COc1ccc(Cc2nnc(NC(=O)c3ccc(OC)c(OC)c3)s2)cc1OC,.,.,.,.,.,.
CC(=O)Nc1ccc(-c2nnc(SCC(=O)NCc3ccco3)n2C)cc1,/,.,.,.,6.57µM,.
CC[C@@]1(C(=O)OC)N[C@H](CN(C)C(=O)c2ccc(C)cc2)[C@@H]2C(=O)N(C)C(=O)[C@@H]21,/,/,?,.,/,/
Cc1cc(/C(N)=N/OC(=O)c2ccc(Cl)cc2)no1,.,35,.,.,.,61
O=C(c1ccc(-n2cccc2)cc1)N1CCCCC1,.,26,.,.,.,.
CCN1CCN(c2cc(C)c3cc(NC(=O)c4ccc(OC)c(OC)c4)ccc3n2)CC1,/,.,11µM,?,.,.
N/C(=N\OC(=O)/C=C/c1ccccc1)c1ccccc1,/,34.9,?,.,.,91.7
O=C(CSc1cccc[n+]1[O-])C12CC3CC(CC(C3)C1)C2,.,.,?,.,4.1µM,.
CC(Nc1ccc(F)cc1)=[N+](C)CCNS(=O)(=O)c1ccc(Cl)cc1,.,.,.,.,.,.
COc1ccc(CNC(=O)Nc2ccc(C)cc2C)cc1,.,.,.,?,.,.
COCC(C)NCc1ccccc1C (stereo not drawn),.,.,.,.,12µM,.
CCOc1ccc(C2CC(=O)n3nc(-c4ccc(C)cc4)nc3S2)cc1OC (stereo not drawn),/,/,/,.,/,/
CC(C)Cn1c(-c2ccccc2Cl)nc2ccccc21,/,/,/,.,/,/
O=c1cc(O)n(Cc2ccc(F)cc2)c(=O)[nH]1,.,.,.,?,.,.
CN(C)CCCN1c2ccccc2Sc2ccccc21,?,.,.[8.37 µM],?,?,.
Cc1cccc(NC(=S)NC(=O)c2cc(-c3ccccc3)nc3ccccc23)c1,.,.,.,.,.,.
COc1ccc(-c2nn(-c3ccccc3)cc2CNCc2cccnc2)c(F)c1,?,.,?,.,.,.
CC(C)Sc1nc2sc3c(c2c(=O)n1Cc1ccccc1)CCCC3,/,/,/,.,/,/
C/C(=N\NC(=O)c1ccccn1)c1ccc(Cl)cc1,.,33,.,.,.,53
